Shown are actives, neighbours in structure and some others; about 9.5% of the full set was active somewhere.
Pf growth 48h: P. falciparum growth inhibition at 48 hours (one generation). P. falciparum luciferase growth in erythrocytes, 48 h. Potency, µM (highest dose often 28.7 µM), without a hit: at the highest dose activity change, negative = inhibition, hits mostly inhibitors. hit rate 5.9% among 310,000; note: % is set by controls: 0 for no effect and ±100 for the full control effect
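Parasite viability was followed by luminescence of a genomically integrated firefly luciferase. Cultures held 0.1% parasitemia at 2% hematocrit (final), incubated under 5% CO2 at 37 C.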
RE007 growth inh: less growth of the S. pombe RE007 Vpr strain; S. pombe RE007 Vpr strain, BacTiter-Glo ATP luminescence, 24 h; Potency, µM (doses to about 92.2 µM), inactives show at the top dose activity change, negative = less growth, hits mostly inhibitors; hit rate 0.21% among 360,000; AID 651644; active = well fitted falling curve with a large enough effect; inconclusive = small, poorly fitted or top-dose-only effect; inactive = no such curve, though single readings can be large or run the other way; note: % is set by controls: 0 for no effect and ±100 for the full control effect; nearly all actives have a fitted effect of over 50% in size
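Fission yeast RE007 carrying one integrated HIV-1 vpr copy, seeded at OD 0.01 in PMG+AL medium with 23 nL pinned compound. Grown 24 h at 30 degrees; viability read by BacTiter-Glo luminescence after 5 min.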
SARS PLpro yeast: inhibitors of SARS-CoV papain-like protease in yeast. S. cerevisiae expressing SARS-CoV PLpro, growth rescue. Potency, µM (highest dose often 32.9 µM), for inactives: at the highest dose activity, positive = growth rescue, most hits filed as activators. hit rate 0.19% among 330,000. AID 485353; calls by dose curve; note: 0% is about no effect; nearly all actives have a fitted effect of over 55% in size
Pf growth 96h: inhibits malaria parasite growth, 96 h | P. falciparum luciferase reporter growth, 96 h | Potency, µM (titrated, usually from 28.7 µM), inactives show at the top dose activity change, negative = inhibition, actives largely listed as inhibitors | hit rate 6.9% among 320,000 | AID 504834; note: % is set by controls: 0 for no effect and ±100 for the full control effect
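P. falciparum expressing integrated firefly luciferase grown in erythrocytes (2% hematocrit, 0.05% parasitemia final) with compounds for 96 hours at 37 C, 5% CO2. Growth inhibition read as loss of luminescence after adding luciferase detection reagent.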
NS1 inh: influenza NS1 inhibition. Potency, µM (top dose mostly 46.1 µM), for the others: at the highest dose activity, positive = more growth. hit rate 0.4% among 270,000; calls by dose curve; note: actives are rising curves; nearly all actives have a fitted effect of over 50% in size
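Read-out: OD600 growth recovery of NS1-expressing budding yeast. Cells grown overnight at 30C in -URA glucose medium, washed, resuspended and diluted 1:100 in 2% galactose assay medium, pH 6.0. Same strain lacking NS1 served as positive control.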
Numbers without * were called inactive; ? = inconclusive; · = not tested or not shown; ! = not confirmed by another sample; [ ] = another dose, or the depositor's remark. Unless noted, calls come from the whole dose curve; as a rule, active = well fitted inhibition curve with a large enough effect; inconclusive = small, poorly fitted or top-dose-only effect, or another doubt; inactive = no such curve, though single readings can be large or run the other way. Potency is the fitted concentration of half-maximal effect.

SMILES	Pf growth 48h	RE007 growth inh	SARS PLpro yeast	Pf growth 96h	NS1 inh
CCN(CC)c1ccc(NC(=O)c2ccccc2)cc1S(=O)(=O)Nc1ccccc1OC	1.5µM*	·	-19%	?	-20%
CCCOc1cc(N)ccc1C(=O)OCCN(CC)CC	15%	-12%[18.4 µM]	·	0.72µM*!	·
COc1ccc(C2c3[nH]c4ccccc4c3C[C@H]3C(=O)N(C4CCN(Cc5ccccc5)CC4)CC(=O)N23)cc1OC (stereo partly drawn)	1.5µM*	-4%	1%	1.5µM*	5%
O=C(c1ccccc1)c1c[nH]c2cc3c(cc2c1=O)OCCO3	46%	-4%	5%	15µM*	-3%
COc1ccc([N+](=O)[O-])cc1NC(=O)c1cn(-c2ccc(C)c(C)c2)c(=O)c2ccccc12	-8%	-13%	13%	12µM*	7%
COc1cc(OC)cc(-c2c(-c3cccs3)c3cc(-c4ccc(N(C)C)nc4)ccc3n2C)c1	?	-29%	1%	?	·
CC(=O)C[C@H](c1ccc([N+](=O)[O-])cc1)c1c(O)c2ccccc2oc1=O	-12%[12.8 µM]	·	·	?	·
COc1ccc(C(C(=O)NCc2ccccc2)N(C(=O)c2snc(C(N)=O)c2N)c2ccccc2OC)cc1 (stereo not drawn)	5.2µM*	86%	3%	-15%	-4%
O=C(CN(C(=O)CNC(=O)c1ccco1)c1ccc2c(c1)OCO2)NC1CCCCC1	-28%	7%	2%	0%	2%
CC1CCC(NC(=O)c2cc3c(s2)CS(=O)(=O)C3)CC1 (stereo not drawn)	-9%	4%	1%	12µM*	5%
C=C[C@H]1CN2CC[C@H]1C[C@@H]2[C@@H](O)c1ccnc2ccccc12	0.033µM*	0%	·	0.0041µM*	·
COC(=O)c1ccc(NC(=O)C2CCCN2C(=O)OCc2ccccc2)cc1 (stereo not drawn)	3%	7%	3%	5.9µM*	-6%
O=S(=O)(c1ccc(Cl)cc1)N1CCN(C(=S)NCC2CCCO2)CC1 (stereo not drawn)	0.93µM*	7%	-1%	-10%	1%
CCC/C=C(\CCC)C(NS(=O)(=O)c1cccc2cccnc12)c1ccc(C(=O)OC)cc1 (stereo not drawn)	?	1%	-24%	13µM*	6%
Nc1nc(Cl)cc(N2CCCC2)n1	0%	3%	0%	7.4µM*	-1%
CC(=O)Nc1ccc(S(=O)(=O)N2CCN(c3cc(C)ccc3C)CC2)cc1	-20%	3%	-30%	13µM*	-104%
COc1cccc(C(=O)N2CCC[C@@H]2C(=O)N2CCC[C@@H]2C(=O)NCc2ccccc2Cl)c1	·	-4%	·	·	·
CC(C)CCC(O)(c1ccccc1)C(CN1CCOCC1)c1ccccc1 (stereo not drawn)	2.9µM*	14%	-4%	7%	8%
O=C(NCc1nnc(SCC(=O)N2CCC(Cc3ccccc3)CC2)o1)c1ccccc1F	9%	-1%	-1%	13µM*	-10%
CCOc1ccc(CCNC(=O)C2CC(=O)N(c3ccc4c(c3)OCCO4)C2)cc1OCC (stereo not drawn)	?	13%	0%	3.3µM*	·
Cc1ccc(C(=O)/C=C/c2ccc(Br)cc2)o1	?	-20%	5%	91%	5%
O=C(NCC(=O)N1CCN(S(=O)(=O)c2ccccc2)CC1)c1ccc(Br)o1	3%	-6%	-4%	3%	·
O=C(CSc1nc2cc(C(F)(F)F)ccc2n1Cc1ccccc1)NC1CCS(=O)(=O)C1 (stereo not drawn)	?	10%	19%	12µM*	25%
O=C(C1CCC(CNc2c(N3CCCCC3)c(=O)c2=O)CC1)N1CCc2ccccc2C1 (stereo not drawn)	9.3µM*	9%	-1%	-44%	-6%
COC(=O)[C@]12CCCCC=C1N(CCc1ccc(OC)c(OC)c1)C(=O)[C@H](CC(=O)NCCc1ccccc1OC)C2	·	-5%	·	·	·
SMILES	Pf growth 48h	RE007 growth inh	SARS PLpro yeast	Pf growth 96h	NS1 inh
CCOC(=O)c1sc(NC(=O)c2cccc(S(=O)(=O)N(CC)CC)c2)cc1C	·	-1%	-6%	2.1µM*	1%
CN(c1ccccc1)S(=O)(=O)c1cccc(NC(=O)c2ccncc2)c1	-11%	1%	1%	?	2%
Cc1ccc(C2=NCCn3c2c2ccc(C(F)(F)F)cc2[n+]3[O-])cc1	10µM*	-8%	1%	?	·
Cc1ccc(S(=O)(=O)Cn2nnnc2C(C(C)C)N2CCN(c3nc4ccccc4s3)CC2)cc1 (stereo not drawn)	4.7µM*	3%	-4%	?	-2%
N#Cc1ccc(C(=O)Nc2ccc([N+](=O)[O-])cc2)c(F)c1	35%	3%	0%	23%	4%
CCN1C(=O)[C@H]2[C@@H](c3ccc(SC4CCCCC4)c(OC)c3)N3CCCC[C@@]3(C(=O)OC)[C@H]2C1=O	3.7µM*	1%	3%	12µM*	·
CCOc1ccc(/C=N/N2C(C)CCCC2C)cc1OC (stereo not drawn)	·	-3%	-2%	10µM*	10%
CC(=O)Oc1c(-c2ccco2)oc2ccccc2c1=O	9%	2%	-3%	22%	·
Cc1cccc(OC(C)C(=O)N2CCN(Cc3ccc4c(c3)OCO4)CC2)c1 (stereo not drawn)	-4%	-12%	-7%	16%	-12%
Cc1nc(C(C)NC(=O)c2ccc(OC3CCN(Cc4ccccn4)CC3)cc2)c(C)s1 (stereo not drawn)	?	-8%	1%	12%	-15%
CCOc1cc(CNCCO)cc(Br)c1OCc1ccc(Cl)cc1	?	-6%	-7%	12µM*	-25%
Cc1ccc(CNC(=O)CCC2CCCN(Cc3c(C)nn(C(C)C)c3C)C2)o1 (stereo not drawn)	-3%	-3%	0%	8.3µM*	7%
CC1CCC2(CC1)NC(=O)N(CC(=O)N(Cc1ccccc1)C(C)(C)C)C2=O (stereo not drawn)	19%	15%	2%	-1%	·
Cc1[nH]n(C(C)(C)C)c(=O)c1Sc1ccccc1	-11%	-9%	-31%	12µM*	-3%
O=C(Nc1c(F)cc(F)cc1F)c1cccn(Cc2ccccc2)c1=O	29%	3%	2%	-15%	·
CCc1cccc(C)c1NC(=O)Nc1c(Br)cnn1C	5%	11%	0%	25%	3%
CCOc1ccccc1NC(=O)C1CCCN1C(=O)OCc1ccccc1 (stereo not drawn)	-27%	21%	1%	9.3µM*	-11%
CCC[N+]12CCC(CC1)C(C(O)(c1ccccc1)c1ccccc1)C2 (stereo not drawn)	?	-7%	1%	5.2µM*	3%
O=C(Cc1ccccc1F)NNC(=O)c1ccncc1	16%	0%	1%	-10%	?
CCOC(=O)c1sc(NC(=O)C2CC(=O)N(c3ccc(C)cc3)C2)nc1C (stereo not drawn)	9%	10%	1%	53%	4%
COc1ccc(/C=N/N2CCN(Cc3ccc(C)cc3)CC2)cc1Br	?	-25%	-6%	-13%	-13%
CC1CCCCN1C(=O)c1cccc(NC2=C(Cl)C(=O)N(Cc3ccccc3)C2=O)c1 (stereo not drawn)	?	0%	-4%	?	·
Cc1ccccc1OCCN1CCCC1	3%	-1%	-5%	-3%	7%

Assay outcomes: PubChem, National Center for Advancing Translational Sciences (NCATS)
